The results in this text go back to PubChem BioAssay.

The nature of experiment [1]: liver-stage malaria parasite load reduction – cell-based, known kinase inhibitor set, luminescence, hepatoma host viability (AID 624392).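 Also: infected cells incubated roughly two days before readout.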 To be noted: Plasmodium liver stage in hepatoma cells, luciferase luminescence, concentration not given here; liver cell % of control: measured here: host liver cell viability; parasite % of control: stronger effect = lower value.
The nature of experiment [2]: altered dexamethasone sensitivity, NF-kB reporter, cell-based, luciferase, IL-1B stimulus (AID 624486).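 As to percent of negative control (+Dex): 100% = mean signal of vehicle control wells on the plate.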 To be noted: IL-1B + dexamethasone, luminescence; percent of negative control (+Dex): actives lie on both sides, concentration not given here; z-score: measured here: IL-1B alone, no Dex.
A short description of experiment [3]: C. elegans survival during P. aeruginosa infection – whole organism (AID 651566).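 Also: tested at 14 µM; sign flipped so higher z means a lower ratio.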 The note with it: C. elegans killed by P. aeruginosa, survival ratio.
A short description of experiment [4]: pro-inflammatory signaling induction in mouse macrophages – cell-based, murine, luminescence (AID 652131). To be noted: murine macrophage pro-inflammatory reporter, stronger effect = higher value.
Experiment [5] deals with Cellular tumor antigen p53 (Homo sapiens) (UniProt P04637). The experiment in a line: GFP-p53 level modulators in HPV16+ cells – imaging, known kinase inhibitor set, EGFP/DsRed ratio (AID 1053116).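 Also: cells exposed to compounds for 24 h at 37 °C before reading.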 The note with it: GFP-p53 stability, stronger effect = higher value; EGFP object count: measured here: GFP-p53 positive objects count.
Cellular tumor antigen p53 (Homo sapiens), sequence (P04637 whole entry, looked up): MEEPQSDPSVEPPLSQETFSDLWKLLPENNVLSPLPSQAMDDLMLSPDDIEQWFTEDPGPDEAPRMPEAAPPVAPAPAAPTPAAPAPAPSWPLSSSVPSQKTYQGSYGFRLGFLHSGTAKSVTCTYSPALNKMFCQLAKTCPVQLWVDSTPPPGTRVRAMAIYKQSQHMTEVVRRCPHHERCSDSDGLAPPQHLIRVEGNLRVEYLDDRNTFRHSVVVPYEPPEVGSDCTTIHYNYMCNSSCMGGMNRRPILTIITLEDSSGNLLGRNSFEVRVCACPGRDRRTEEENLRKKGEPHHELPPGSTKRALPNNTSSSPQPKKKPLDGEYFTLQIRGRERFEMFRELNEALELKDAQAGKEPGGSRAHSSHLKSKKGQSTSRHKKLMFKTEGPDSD
The nature of experiment [6]: inducers of IRF3 signaling, differentiated THP-1 – cell-based, PMA-stimulated THP-1, luminescence (AID 1053176). The note with it: PMA-differentiated THP-1, IRF3 reporter luminescence; stronger effect = higher value.
Experiment [7] is described as follows: MELAS cybrid and Rieske KO viability enhancers – cell-based, MELAS cybrids, Rieske KO mouse fibroblasts, CellTiter-Glo, primary screen (AID 1508586;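 active = mean z-score across replicates of 1.96 or higher in either the MELAS or the Rieske mutant cell line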;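 also: z relative to plate mean and SD of compound and empty wells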). To be noted: low glucose. On the technique in general: ATP-based viability assays read luminescence as a measure of living cells.
[8] abbreviates: MELAS cybrid survival, CellTiter-Glo 48 h, stronger effect = higher value.
The mark [9] stands for this setting: Rieske KO mouse fibroblast survival, CellTiter-Glo 72 h.

Active and inactive are the calls of the source. Unless noted, no rule for the calls is given here.

In the case of `NC(=O)c1cccc(Nc2nccc(Nc3cccc(F)c3)n2)c1`, the liver cell % of control in experiment [1] was determined as 116%. Also, the parasite % of control in experiment [1] is 398% (inactive). The percent of negative control (+Dex) in experiment [2] is 208% (active). Moreover, the z-score in experiment [2] was 8.4; in experiment [3], 1.67 (inactive); in experiment [4], 0.244 (inactive); in experiment [7] (setting [8]) it was -0.778 (inactive); in experiment [7] (setting [9]) it was -0.359. The EGFP object count in experiment [5] came out at 2. For the same compound, in experiment [5], the EGFP/DsRed ratio is 0.0178 (inactive). Further, the fraction signal in experiment [6] is 0.002 (inactive).

As to `Nc1nc(-c2ccc3c(c2)/C(=C\c2cc(Br)c(O)c(Br)c2)C(=O)N3)cs1`, the liver cell % of control in experiment [1] worked out at 70.8%. The parasite % of control in experiment [1] is 79.2% (inactive). Besides, the percent of negative control (+Dex) in experiment [2] was 86.5% (inactive). In addition, the z-score was -0.23 in experiment [2]; 0.35 (inactive) in experiment [3]; 2.85 (inactive) in experiment [4]; -0.944 (inactive) in experiment [7] (setting [8]); -0.14 in experiment [7] (setting [9]). In addition, the EGFP object count in experiment [5] amounted to 5.5. Moreover, the EGFP/DsRed ratio in experiment [5] was 0.264 (inactive). In experiment [6], the fraction signal is -0.002 (inactive).

As to `CNC(=O)c1cccc(C#Cc2cncnc2Nc2ccc(OCc3cccc(F)c3)c(Cl)c2)c1`, the liver cell % of control in experiment [1] turned out to be 105%. In addition, the parasite % of control in experiment [1] was 143% (inactive). The percent of negative control (+Dex) in experiment [2] is 78% (inactive). Further, the z-score in experiment [2] was -0.47; in experiment [3], 0.59 (inactive); in experiment [4], -0.769 (inactive); in experiment [7] (setting [8]) it was -1.16 (inactive); in experiment [7] (setting [9]), -0.232. Also, the EGFP object count in experiment [5] came out at 1. For the same compound, the EGFP/DsRed ratio in experiment [5] is 0.0111 (inactive). In addition, the fraction signal in experiment [6] was 0.003 (inactive).

As to `Cc1nn(C)c2cc(N(C)c3ccnc(Nc4cccc(S(N)(=O)=O)c4)n3)ccc12`, in experiment [1], the liver cell % of control was determined as 71.5%. In experiment [1], the parasite % of control was 67% (inactive). Besides, in experiment [2], the percent of negative control (+Dex) is 82% (inactive). Besides, the z-score was 0.54 in experiment [2]; 0.53 (inactive) in experiment [3]; 3.14 (inactive) in experiment [4]; -0.638 (inactive) in experiment [7] (setting [8]); 0.0293 in experiment [7] (setting [9]). Moreover, the EGFP object count in experiment [5] came to 2. For the same compound, the EGFP/DsRed ratio in experiment [5] is 0.0899 (inactive). Moreover, in experiment [6], the fraction signal was -0.0065 (inactive).

On to `CCN1CCC(CC(=O)NC2NNC3NNC(c4cccc(F)c4F)CC32)CC1` (centres undefined), for which, in experiment [1], the liver cell % of control amounted to 80.9%. Further, the parasite % of control in experiment [1] is 32.2% (inactive). Also, in experiment [2], the percent of negative control (+Dex) was 118% (inactive). The z-score was -0.095 in experiment [2]; -0.285 (inactive) in experiment [3]; 0.818 (inactive) in experiment [4]; -0.762 (inactive) in experiment [7] (setting [8]); -0.436 in experiment [7] (setting [9]). Moreover, the EGFP object count in experiment [5] amounted to 25.5. Moreover, the EGFP/DsRed ratio in experiment [5] was 0.256 (inactive). For the same compound, the fraction signal in experiment [6] was -0.004 (inactive).

Compound `CS(=O)(=O)CCNCc1nc(-c2ccc3ncnc(Nc4ccc(F)c(Cl)c4)c3c2)cs1` came in with a liver cell % of control in experiment [1] of 103%. In experiment [1], the parasite % of control is 148% (inactive). The percent of negative control (+Dex) in experiment [2] was 70.5% (inactive). In addition, the z-score in experiment [2] was -1.57; in experiment [3] it was 0.63 (inactive); in experiment [4], 2.24 (inactive); in experiment [7] (setting [8]), 0.0696 (inactive); in experiment [7] (setting [9]) it was -0.331. The EGFP object count in experiment [5] turned out to be 6.5. Besides, in experiment [5], the EGFP/DsRed ratio was 0.211 (inactive). Also, the fraction signal in experiment [6] was 0.002 (inactive).

The compound `COc1cccc(COc2cc(-n3cnc4ccccc43)sc2C(N)=O)c1` returned a liver cell % of control in experiment [1] of 95%. Moreover, in experiment [1], the parasite % of control is 99.6% (inactive). In addition, the percent of negative control (+Dex) in experiment [2] was 87% (inactive). Moreover, the z-score in experiment [2] is -0.845; in experiment [3], 1.31 (inactive); in experiment [4], -0.593 (inactive); in experiment [7] (setting [8]), -0.15 (inactive); in experiment [7] (setting [9]) it was 0.0931. Also, the EGFP object count in experiment [5] worked out at 4. Further, the EGFP/DsRed ratio in experiment [5] was 0.0452 (inactive). Moreover, the fraction signal in experiment [6] is -0.006 (inactive).

With `N#Cc1ccc2c(-c3ccnc(NC4CC4)n3)c(-c3ccc(F)cc3)nn2c1`, the liver cell % of control in experiment [1] turned out to be 122%. For the same compound, the parasite % of control in experiment [1] was 87.3% (inactive). Further, in experiment [2], the percent of negative control (+Dex) is 106% (inactive). For the same compound, the z-score is 0.525 in experiment [2]; -0.52 (inactive) in experiment [3]; 2.06 (inactive) in experiment [4]; -0.69 (inactive) in experiment [7] (setting [8]); -0.125 in experiment [7] (setting [9]). Moreover, the EGFP object count in experiment [5] stood at 0.5. Further, the EGFP/DsRed ratio in experiment [5] is 0.00284 (inactive). The fraction signal in experiment [6] was 0 (inactive).

In the case of `NS(=O)(=O)c1ccc(Nc2ncc(-c3ccccc3)o2)cc1`, the liver cell % of control in experiment [1] turned out to be 108%. Besides, the parasite % of control in experiment [1] is 123% (inactive). Further, the percent of negative control (+Dex) in experiment [2] was 117% (inactive). Also, the z-score was 0.745 in experiment [2]; -0.98 (inactive) in experiment [3]; 0.209 (inactive) in experiment [4]; 1.06 (inactive) in experiment [7] (setting [8]); -0.0466 in experiment [7] (setting [9]). Further, in experiment [5], the EGFP object count came out at 3.5. In experiment [5], the EGFP/DsRed ratio is 0.0759 (inactive). In addition, the fraction signal in experiment [6] was -0.0035 (inactive).

Compound `N#Cc1c(NC(=O)c2ccc(F)cc2)sc2c1CCCC2` came in with a liver cell % of control in experiment [1] of 159%. In experiment [1], the parasite % of control is 137% (inactive). Moreover, the percent of negative control (+Dex) in experiment [2] is 246% (active). Besides, the z-score is 14.3 in experiment [2]; -0.855 (inactive) in experiment [3]; 3.47 (inactive) in experiment [4]; -0.073 (inactive) in experiment [7] (setting [8]); 0.00203 in experiment [7] (setting [9]). For the same compound, the EGFP object count in experiment [5] is 6. Moreover, in experiment [5], the EGFP/DsRed ratio is 0.0854 (inactive). Further, the fraction signal in experiment [6] is -0.006 (inactive).

`Oc1[nH]c2ccccc2c1C=Nc1ccc(-n2cncn2)cc1` had a liver cell % of control in experiment [1] of 80.6%. Moreover, the parasite % of control in experiment [1] was 240% (inactive). Further, in experiment [2], the percent of negative control (+Dex) is 142% (active). Further, the z-score was 4.13 in experiment [2]; -0.065 (inactive) in experiment [3]; 3.17 (inactive) in experiment [4]; 0.931 (inactive) in experiment [7] (setting [8]); -0.448 in experiment [7] (setting [9]). Moreover, the EGFP object count in experiment [5] was 8.5. For the same compound, the EGFP/DsRed ratio in experiment [5] is 0.377 (inactive). Further, the fraction signal in experiment [6] was -0.0045 (inactive).

The compound `O=C(O[C@H]1CN[C@H](C#Cc2cc3ncnc(Nc4ccc5c(ccn5Cc5cc(F)ccc5F)c4)c3s2)C1)N1CCOCC1` had a liver cell % of control in experiment [1] of 93.4%. Further, in experiment [1], the parasite % of control was 75.1% (inactive). For the same compound, the percent of negative control (+Dex) in experiment [2] is 62% (inactive). The z-score in experiment [2] is -2.06; in experiment [3], 0.505 (inactive); in experiment [4], 2.01 (inactive); in experiment [7] (setting [8]), -0.816 (inactive); in experiment [7] (setting [9]), -0.0743. Also, the EGFP object count in experiment [5] stood at 3. In experiment [5], the EGFP/DsRed ratio is 0.0606 (inactive). For the same compound, the fraction signal in experiment [6] was -0.0085 (inactive).

The compound `Cc1ccc2c(-c3ccnc(Nc4cccc(C(F)(F)F)c4)n3)c(-c3ccccc3)nn2n1` displayed a liver cell % of control in experiment [1] of 84.8%. In experiment [1], the parasite % of control was 47.5% (inactive). Besides, the percent of negative control (+Dex) in experiment [2] is 89.5% (inactive). In addition, the z-score is -3.32 in experiment [2]; -0.495 (inactive) in experiment [3]; -1.57 (inactive) in experiment [4]; 0.907 (inactive) in experiment [7] (setting [8]); -0.257 in experiment [7] (setting [9]). Further, the EGFP object count in experiment [5] stood at 2.5. For the same compound, in experiment [5], the EGFP/DsRed ratio is 0.0663 (inactive). For the same compound, in experiment [6], the fraction signal is -0.0065 (inactive).

For the compound `c1cc(-c2cnn3nc(N4CCOCC4)ccc23)nc(NC2CC2)n1`, the liver cell % of control in experiment [1] was 147%. In addition, the parasite % of control in experiment [1] was 177% (inactive). Besides, the percent of negative control (+Dex) in experiment [2] is 59.5% (inactive). The z-score in experiment [2] was -2.65; in experiment [3], -0.225 (inactive); in experiment [4], -1.49 (inactive); in experiment [7] (setting [8]), 0.731 (inactive); in experiment [7] (setting [9]), -0.389. For the same compound, in experiment [5], the EGFP object count was 3.5. Also, in experiment [5], the EGFP/DsRed ratio was 0.0725 (inactive). Besides, the fraction signal in experiment [6] was -0.008 (inactive).
